Screens deposited in PubChem by National Center for Advancing Translational Sciences (NCATS).
BAZ2B block: inhibitors of human BAZ2B bromodomain. Potency, µM (highest dose often 114 µM), actives largely listed as inhibitors. Q9UIF8. actives 4.4% (n = 360,000). AlphaScreen BAZ2B-H3K14Ac peptide displacement; further: nearly all actives have a fitted effect of over 60% in size
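Complex of BAZ2B and biotin-H3K14Ac (50 nM apiece) forms over 30 min at RT, then faces library compounds up to 110 uM for another 30 min; AlphaScreen beads added, 20 min dark incubation, luminescence read.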
JMJD2A Tudor inh: blocks the human JMJD2A Tudor domain; O75164; AlphaScreen JMJD2A-Tudor / H3K4me3 peptide binding; Potency, µM (titrated, usually from 114 µM), usual class: inhibitors; actives 4.4% (n = 390,000); further: nearly all actives have a fitted effect of over 50% in size
G9a block: G9a (human) methyltransferase inhibition. Q96KQ7. G9a H3K9 monomethylation, AlphaScreen, 2 h. Potency, µM (highest dose often 102 µM), hits mostly inhibitors. actives 8.8% (n = 350,000). AID 504332; further: nearly all actives have a fitted effect of over 75% in size
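G9a (20 nM) preincubated 15 min RT with compounds, then 500 nM biotinylated H3K9 peptide and 20 uM SAM added; 2 h RT reaction. Monomethyl-H3K9 product detected by AlphaScreen with anti-H3K9me1 antibody, streptavidin donor and anti-rabbit IgG acceptor beads.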
PLK1 PBD block: PLK1 (human) polo-box domain binding inhibition | actives 2.8% (n = 360,000) | Potency, µM, most hits filed as inhibitors | AID 720504 | Plk1 PBD binding of FITC phosphopeptide, fluorescence polarization; further: series mostly up to about 57 µM; nearly all actives have a fitted effect of over 65% in size
Target sequence (P53350 whole entry, looked up, the tested form may be a part): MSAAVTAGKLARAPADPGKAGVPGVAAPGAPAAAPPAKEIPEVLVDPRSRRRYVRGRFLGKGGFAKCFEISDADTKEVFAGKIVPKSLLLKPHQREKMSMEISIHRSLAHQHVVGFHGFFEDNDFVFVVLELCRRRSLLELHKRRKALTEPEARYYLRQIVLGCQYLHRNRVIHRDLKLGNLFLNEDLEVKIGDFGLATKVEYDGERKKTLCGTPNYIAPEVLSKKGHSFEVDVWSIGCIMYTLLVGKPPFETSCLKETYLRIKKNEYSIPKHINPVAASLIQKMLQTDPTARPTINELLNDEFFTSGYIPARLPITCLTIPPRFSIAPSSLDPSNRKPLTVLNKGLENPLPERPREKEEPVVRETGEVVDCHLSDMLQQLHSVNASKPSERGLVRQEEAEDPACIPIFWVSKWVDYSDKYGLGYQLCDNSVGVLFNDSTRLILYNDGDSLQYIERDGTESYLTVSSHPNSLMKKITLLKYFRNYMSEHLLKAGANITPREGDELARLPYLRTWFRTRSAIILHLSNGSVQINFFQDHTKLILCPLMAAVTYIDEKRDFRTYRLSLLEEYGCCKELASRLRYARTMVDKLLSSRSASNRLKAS
HP1b binding inh: blocks HP1-beta chromodomain binding to methylated histone tails | P83916 | AlphaScreen HP1-beta / biotin-H3K9me3 peptide binding | Potency, µM (highest dose often 114 µM), actives largely listed as inhibitors | actives 0.56% (n = 390,000) | AID 540317; further: nearly all actives have a fitted effect of over 70% in size
Target sequence (P83916 whole entry, looked up): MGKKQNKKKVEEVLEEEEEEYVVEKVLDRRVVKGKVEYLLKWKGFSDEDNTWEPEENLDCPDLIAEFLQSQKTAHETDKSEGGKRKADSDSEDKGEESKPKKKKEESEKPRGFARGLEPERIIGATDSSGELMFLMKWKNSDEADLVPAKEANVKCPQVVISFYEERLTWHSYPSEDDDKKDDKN
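HP1-beta protein (50 nM final) preincubated 30 min at room temperature with biotinylated H3(1-18)K9me3 peptide (50 nM) in PBS pH 7.4, 0.01% Tween-20, then compound added for 30 min. AlphaScreen streptavidin donor/nickel chelate acceptor beads (10 ug/mL final), 30 min dark, luminescence read.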
VDR inh: vitamin D3 receptor (human) inhibition. P11473. AID 504847. VDR-SRC2-3 peptide fluorescence polarization, 2 h. actives 0.93% (n = 400,000). Potency, µM, most hits filed as inhibitors
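VDR–SRC2-3 interaction, FP format. Cmpds 23 nl via pintool, brief spin, 2 h ambient incubation.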
TbPYK confirm: Trypanosoma brucei pyruvate kinase inhibition, cherry-pick confirmation. Potency, µM (highest dose often 76.9 µM), most hits filed as inhibitors. actives 67% (n = 890). shares compounds with PLK1 PBD block. recombinant TbPYK, Kinase-Glo ATP luminescence. AID 720569; further: nearly all actives have a fitted effect of over 70% in size
TbPYK ADP-Glo: orthogonal confirmation of Trypanosoma brucei pyruvate kinase inhibitors. shares compounds with PLK1 PBD block. recombinant TbPYK, ADP-Glo luminescence, 60 min. Potency, µM (series often up to 76.9 µM), actives largely listed as inhibitors. actives 62% (n = 890); further: nearly all actives have a fitted effect of over 75% in size
Large screens that a line does not name were inactive (follow-up assays come after a bar, where shown). Compounds with a hit are over-represented: about 11% of the library has one in this group of screens. The call rests on the fitted dose curve; in most records, active means well fitted curve in the direction sought with a large enough effect; inconclusive means small, poorly fitted or top-dose-only effect, or another doubt; inactive means no such curve, though single readings can be large; an effect the other way counts as inactive or inconclusive.

COC(=O)/C(=N\Nc1ccccc1)Sc1nnc(-c2ccc(OC)cc2)n1C	JMJD2A Tudor inh inconclusive, G9a block 5µM | TbPYK confirm 18µM | TbPYK ADP-Glo 18µM
Cc1ccccc1CN1C2=NCCCN2c2ccccc21	G9a block inconclusive
N#Cc1c(NC(NC(=O)c2ccco2)C(=O)c2ccccc2)sc2c1CCCC2 (stereo not drawn)	JMJD2A Tudor inh 50µM, G9a block 5µM | TbPYK confirm inconclusive | TbPYK ADP-Glo 3.5µM
COc1ccc(/C=C2\SC(c3ccc(C)cc3)=NC2=O)cc1OC	JMJD2A Tudor inh 28µM, G9a block 2.2µM, HP1b binding inh 20µM, VDR inh inconclusive | TbPYK confirm 35µM | TbPYK ADP-Glo 10µM
CS(=O)(=O)c1cccc(C(=O)Nc2cccc(S(=O)(=O)N3CCCC3)c2)c1	G9a block inconclusive
CNc1nc(-c2ccccc2)[n+](-c2ccc(C)cc2)s1	BAZ2B block 7.9µM, JMJD2A Tudor inh 20µM, G9a block 1.4µM, PLK1 PBD block 1.5µM, HP1b binding inh 11µM, VDR inh inconclusive | TbPYK confirm 1µM | TbPYK ADP-Glo 1.8µM
Cc1[nH]c2ccccc2c1C1=CC(=O)C=CC1=O	JMJD2A Tudor inh 3.2µM, PLK1 PBD block 3.4µM, HP1b binding inh inconclusive, VDR inh 28µM (no result: BAZ2B block, G9a block) | TbPYK confirm 0.56µM | TbPYK ADP-Glo 2.8µM
Cc1ccc(CNC(=O)Nc2cccs2)cc1	G9a block inconclusive
O=C1CCCN1CCCNC(=S)Nc1ccccc1	none (no result: G9a block)
CC(=O)Nc1cc(-c2ccc(C(=O)NC3CC3)cc2)cn2c(-c3cccc(C(F)(F)F)c3)cnc12	none (no result: BAZ2B block, JMJD2A Tudor inh, G9a block, HP1b binding inh, VDR inh)
CCN(CC)c1ccc(N=C2C(=O)Nc3ccccc32)cc1	BAZ2B block 11µM, JMJD2A Tudor inh 16µM, G9a block 6.3µM, HP1b binding inh inconclusive, VDR inh inconclusive | TbPYK confirm inconclusive | TbPYK ADP-Glo inactive
O=c1[nH]c2ccc(Cl)cc2c(-c2ccccc2)c1SC(=S)N1CCOCC1	JMJD2A Tudor inh inconclusive, G9a block inconclusive, PLK1 PBD block 27µM, VDR inh 89µM | TbPYK confirm 4.5µM | TbPYK ADP-Glo 5.6µM
CCOCCCNC1=C(Cl)C(=O)c2ccccc2C1=O	BAZ2B block 40µM, JMJD2A Tudor inh 13µM, PLK1 PBD block 21µM, HP1b binding inh 18µM, VDR inh inconclusive (no result: G9a block) | TbPYK confirm inconclusive | TbPYK ADP-Glo inconclusive
Cc1ccc(-n2ccnc(NCCc3ccc(S(N)(=O)=O)cc3)c2=O)cc1C	none (no result: PLK1 PBD block)
CCN1C(=O)/C(=C2/C=Cc3cc(C)ccc3N2CC)N(C)C1=S	BAZ2B block 40µM, JMJD2A Tudor inh 16µM, G9a block 11µM, HP1b binding inh inconclusive | TbPYK confirm 35µM | TbPYK ADP-Glo inactive
COc1ccc2c(c1O)C(=O)c1ccccc1C2=O	none (no result: JMJD2A Tudor inh, PLK1 PBD block, HP1b binding inh, VDR inh)
CCOC(=O)c1ccc(N2CSC3=C(C#N)C(c4cccs4)CC(=O)N3C2)cc1 (stereo not drawn)	BAZ2B block 45µM, JMJD2A Tudor inh 28µM, G9a block 5.6µM, HP1b binding inh inconclusive, VDR inh 89µM | TbPYK confirm inconclusive | TbPYK ADP-Glo inconclusive
CCN(CC)S(=O)(=O)c1ccc(/C=C/C(=O)OCC(=O)NNC(=O)c2ccc(OC)cc2)cc1	none
COc1cc(C2Nc3ccccc3C(=O)N2Cc2ccccc2)ccc1OCc1ccc(NC(C)=O)cc1 (stereo not drawn)	none (no result: BAZ2B block, G9a block, PLK1 PBD block, HP1b binding inh, VDR inh)
CC1C=CCC2C(=O)N(c3cccc(C(=O)NCc4ccccc4)c3)C(=O)C12 (stereo not drawn)	G9a block 28µM | TbPYK confirm inconclusive | TbPYK ADP-Glo inconclusive
Cc1nc(Nc2ccc(Cl)cc2Cl)sc1C(=O)Nc1ccccc1	none
CCOC(=O)C1=C(N)N(c2ccccc2)C(=O)C1	JMJD2A Tudor inh 3.5µM, PLK1 PBD block 3µM, HP1b binding inh inconclusive, VDR inh 25µM | TbPYK confirm inactive | TbPYK ADP-Glo inactive
Cc1ccc(-c2nc3ccccc3nc2-c2ccccc2)cc1	none (no result: G9a block)
Cn1nnc2ccccc2c1=O	none
CCOC(=O)C1=C(C)N=c2s/c(=C/c3cccc([N+](=O)[O-])c3O)c(=O)n2C1c1cc(OC)c(OC)c(OC)c1 (stereo not drawn)	BAZ2B block 7.9µM, JMJD2A Tudor inh 14µM, G9a block 2.2µM, PLK1 PBD block 27µM, HP1b binding inh 16µM, VDR inh inconclusive | TbPYK confirm 32µM | TbPYK ADP-Glo inconclusive
Cc1nc(SCc2ccc(O)c([N+](=O)[O-])c2)c([N+](=O)[O-])[nH]1	BAZ2B block inconclusive, JMJD2A Tudor inh 22µM, HP1b binding inh inconclusive, VDR inh inconclusive (no result: G9a block) | TbPYK confirm inconclusive | TbPYK ADP-Glo 13µM
O=C(NNc1ccccc1Br)C(O)(c1cccc(C(F)(F)F)c1)c1cccc(C(F)(F)F)c1	G9a block inconclusive
O=[N+]([O-])c1cccc(Cn2cnc3c(=S)nc[nH]c32)c1	none (no result: BAZ2B block, G9a block)
CC(=O)c1cccc(OCc2cc(C(=O)N(C)Cc3ccc(C)o3)no2)c1	JMJD2A Tudor inh 79µM, HP1b binding inh inconclusive, VDR inh inconclusive (no result: G9a block) | TbPYK confirm 14µM | TbPYK ADP-Glo 35µM
CC1(C)CC(=O)C(C(C2=C(O)CC(C)(C)CC2=O)c2ccco2)C(=O)C1 (stereo not drawn)	G9a block 35µM, PLK1 PBD block 5.3µM, VDR inh inconclusive | TbPYK confirm 13µM | TbPYK ADP-Glo inconclusive
COCCN(Cc1cc2cccc(C)c2n2nnnc12)C(=O)C(F)(F)F	none | TbPYK confirm inactive | TbPYK ADP-Glo inactive
O=c1cc(-c2ccccc2)nc2c(Cl)cc(Cl)cn12	none (no result: BAZ2B block, JMJD2A Tudor inh, G9a block, HP1b binding inh, VDR inh)
Cc1ccc(-c2cc(C(=O)Nc3cccnc3)c3ccccc3n2)o1	JMJD2A Tudor inh 22µM, G9a block 8.9µM, PLK1 PBD block inconclusive, HP1b binding inh inconclusive | TbPYK confirm inconclusive | TbPYK ADP-Glo inactive
O=C1C(O)CCN1Cc1ccccc1 (stereo not drawn)	none (no result: BAZ2B block, G9a block)
COc1cccc(/C=N/Nc2snc(SC)c2C#N)c1	G9a block inconclusive, PLK1 PBD block inconclusive
Cc1ccc(N2CSC3=C(C#N)C(c4cccs4)CC(=O)N3C2)cc1 (stereo not drawn)	BAZ2B block inconclusive, JMJD2A Tudor inh 32µM, G9a block 1.4µM, PLK1 PBD block 15µM, HP1b binding inh inconclusive, VDR inh 79µM | TbPYK confirm 2.5µM | TbPYK ADP-Glo 1.6µM
O=C(O)c1ccc(CSc2nnc(-c3cccnc3)n2-c2ccc(Br)cc2)cc1	JMJD2A Tudor inh inconclusive | TbPYK confirm 2.5µM | TbPYK ADP-Glo 3.5µM
O=C1CCCCCCC1Sc1ccccc1[N+](=O)[O-] (stereo not drawn)	BAZ2B block inconclusive, G9a block 11µM, PLK1 PBD block inconclusive, HP1b binding inh inconclusive | TbPYK confirm 13µM | TbPYK ADP-Glo inconclusive
